The record followed here is PubChem BioAssay (EPA / NIEHS).

Each structure is given as a SMILES string. Inconclusive results are not listed. Some compounds were tested as several samples or in several runs, with calls that do not always agree. The source made the active and inactive calls. How the source made its calls, unless noted: active means hit-call score of the fitted dose curve at least 0.9, where 1 is the maximum; inactive means score below 0.9.

A short description of test [1]: CCTE_Shafer_MEA_dev_firing_rate_mean: CCTE's Neural Network Formation Assay for Mean Firing Rate, Shafer Lab (AID 2284031).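 On AC50: curve fitted for loss of firing so AC50 reflects decreased mean firing rate.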 The gist of the method: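 Spike frequency (spikes/recording length, averaged over active electrodes) was recorded on days 5, 7, 9 and 12 and collapsed to AUC; rat cortical cultures received compound continuously over 12 days of network development.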

Test [2] is described as follows: CCTE_Shafer_MEA_dev_per_burst_spike_percent: CCTE's Neural Network Formation Assay for Percent of Spikes in a Burst, Shafer Lab (AID 2284032).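 On AC50: fitted as a decrease in burst spike percentage below DMSO baseline.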 The gist of the method:
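Value is trapezoidal AUC over recordings on days 5, 7, 9 and 12 of the well-mean fraction of spikes falling in single-electrode bursts; rat cortical cultures exposed continuously from plating, treatment renewed DIV 5 and 9, fitted downward against DMSO.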

Test [3] can be described thus: CCTE_Shafer_MEA_dev_active_electrodes_number: CCTE's Neural Network Formation Assay for Number of Active Electrodes, Shafer Lab (AID 2284040; active means hit-call score of the fitted dose curve at least 0.9, where 1 is the maximum;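 on AC50: potency for loss of active electrodes versus DMSO so lower counts are hits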). Put shortly: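 Counts electrodes per well firing at least 5 spikes/min, recorded on days 5, 7, 9 and 12 in rat cortical cultures dosed continuously from plating (treatment refreshed DIV 5, 9). Value is the area under the curve over recordings, fitted downward relative to DMSO.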

Test [4] in a line: CCTE_Shafer_MEA_dev_burst_rate: CCTE's Neural Network Formation Assay for Burst Rate, Shafer Lab (AID 2284042).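 On AC50: potency for loss of burst rate below DMSO control.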 Put shortly: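 Developmental network assay measuring how 12-day exposure of rat cortical neuron cultures alters bursting on extracellular MEA recordings. Values are AUC of well-mean burst rate across four recording days, relative to DMSO vehicle.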
Test [5] in a line: CCTE_Shafer_MEA_dev_bursting_electrodes_number: CCTE's Neural Network Formation Assay for Number of Bursting Electrodes, Shafer Lab (AID 2284043; active means hit-call score of the fitted dose curve at least 0.9, where 1 is the maximum;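 on AC50: potency is for loss of bursting electrodes relative to DMSO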). The gist of the method:
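Number of electrodes reaching ≥1 burst every 2 min was recorded at DIV 5, 7, 9 and 12 and collapsed as trapezoidal area under the curve. Cultures were rat cortical neurons on MEA plates, dosed continuously from plating with medium and treatment refreshed on DIV 5 and 9.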

A short description of test [6]: CCTE_Shafer_MEA_dev_burst_duration_mean: CCTE's Neural Network Formation Assay for Mean Burst Duration, Shafer Lab (AID 2284045).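 On AC50: curve fitted for loss meaning shorter burst duration than DMSO.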 Put shortly:
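Mean single-electrode burst duration (first to last spike), averaged over bursting electrodes per well, then integrated as area-under-curve across recordings at days 5, 7, 9 and 12. Rat cortical cultures on MEAs, compound present from plating, refreshed at feeds.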

Test [7] is described as follows: CCTE_Shafer_MEA_dev_interburst_interval_mean: CCTE's Neural Network Formation Assay for Mean Interburst Interval, Shafer Lab (AID 2284046).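 Further: well-mean interburst interval of bursting electrodes as AUC over four recording days; curve fitted for decrease in interburst interval relative to DMSO.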 Put shortly: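 Network formation assay in primary rat cortical cultures, exposed from DIV 0 to 12. Mean interburst interval per well, integrated as AUC over four recordings.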
Test [8] in a line: CCTE_Shafer_MEA_dev_inter_network_spike_interval_mean: CCTE's Neural Network Formation Assay for Mean Inter-network Spike Interval, Shafer Lab (AID 2284047).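 On AC50: potency for a decrease in mean inter-network spike interval below DMSO.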 The gist of the method:
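Compound was given at plating to primary rat cortical neurons and renewed with full medium changes on DIV 5 and 9. Extracellular activity was recorded on days 5, 7, 9, 12; AUC values were fitted for loss relative to DMSO control.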

Test [9] is described as follows: CCTE_Shafer_MEA_dev_network_spike_number: CCTE's Neural Network Formation Assay for Number of Network Spikes, Shafer Lab (AID 2284048).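 Further: synchronized bursts across electrodes counted on days 5 7 9 12 and integrated as AUC.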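 On AC50: fit as a loss of signal meaning fewer network spikes than DMSO.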 The gist of the method: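 Number of network spikes (coordinated firing across electrodes) recorded on days 5, 7, 9 and 12 and summarised as area under the curve. Rat cortical cultures on MEA, continuous compound exposure with full medium/treatment exchange at DIV 5 and 9.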

The nature of test [10]: CCTE_Shafer_MEA_dev_network_spike_peak: CCTE's Neural Network Formation Assay for Mean Number of Electrodes in Network Spike, Shafer Lab (AID 2284049).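 On AC50: fitted for loss of signal meaning fewer electrodes in network spikes than DMSO.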 The gist of the method:
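Rat cortical primary culture, 1.5 x 10^5 cells/well, 48-well MEA (16 electrodes/well). Dosing day 0 through DIV 12, full media/compound exchange DIV 5, 9. AxIS adaptive spike detection; AUC over days 5/7/9/12; loss-of-signal vs DMSO.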

Test [11] can be described thus: CCTE_Shafer_MEA_dev_spike_duration_mean: CCTE's Neural Network Formation Assay for Mean Spike Duration, Shafer Lab (AID 2284051).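 On AC50: potency for a decrease in mean network spike duration versus DMSO.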 Put shortly: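 With DMSO as baseline, loss of mean network spike duration was scored from extracellular recordings of rat cortical neurons on MEA plates. Exposure spanned plating to DIV 12; the four recording days were collapsed into one AUC value.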

The nature of test [12]: CCTE_Shafer_MEA_dev_network_spike_duration_std: CCTE's Neural Network Formation Assay for Standard Deviation of Network Spike Duration, Shafer Lab (AID 2284052).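 Further: hits are decreases in network spike duration SD versus DMSO vehicle.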 The gist of the method:
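Developing networks of rat cortical neurons were exposed over twelve days in vitro on 48-well MEA plates. Trapezoidal AUC of recordings (DIV 5–12) was analysed for signal loss relative to DMSO vehicle.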

In the case of `C/C(=C/C=C/[C@@H](C)C(=O)O)[C@H]1CN[C@H](C(=O)O)[C@H]1CC(=O)O`, the AC50 in [1] is 68 nM (active); in test [2], 2060 nM (active); in test [3], 970 nM (active); in test [4] it was 131 nM (active); in [5], 1280 nM (active); in test [6], 992 nM (active). In addition, the AC50 in test [7] is 32.2 nM (active); in test [8] it was 160 nM (active); in test [9], 21.8 nM (active); in test [10], 1830 nM (active); in test [11], 1130 nM (active); in [12] it was 259 nM (active). Moreover, the call in test [1], in test [2], in test [3], in [4], in test [5] and in test [6] was inactive. The compound was called inactive in test [7], in [8], in test [9], in test [10], in test [11] and in test [12].

As a reminder, the AC50 is the midpoint of the concentration-response curve, whichever way the signal moves.
